Data on 46 sequences can be found in the supplement of paper PMC10338343.

± gives the standard deviation.

Assay [1] relates to MILI (PIWIL2) piRISC loaded with L1MC piRNA (26 nt). Briefly: pre-steady-state target cleavage rate (min^-1); guide: L1MC piRNA 5'p-UAACUAAAUACUAUGCAAGCUGUAGG; higher = faster piRNA-guided slicing of the target. In outline:
(§1)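 A transcribed, DNA-blocked target RNA library (0.1 nM) and 1 nM active affinity-purified piRISC bearing one synthetic guide were incubated in HEPES–potassium acetate buffer at 33 °C for 0–8 or 0–960 min, either with or without 500 nM GTSF1 partner protein. Uncleaved targets were sequenced, normalised to depth and to weakly complementary targets, and pooled over three trials, with k3 capped at 0.0001 min^-1. The pre-steady-state cleavage rate was derived with a burst-and-steady-state fit.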

Assay [2] relates to EfPiwi piRISC loaded with L1MC piRNA (26 nt). Briefly: pre-steady-state target cleavage rate (min^-1); auxiliary factor: 500 nM Ephydatia muelleri Gtsf1; guide: L1MC piRNA 5'p-UAACUAAAUACUAUGCAAGCUGUAGG; MIWI and MILI are mouse PIWI proteins and EfPiwi is from a freshwater sponge; tags in brackets are library labels; higher = faster piRNA-guided slicing of the target. In outline:
as §1

The mark [3] stands for this setting: auxiliary factor: 500 nM mouse GTSF1.
Where [4] appears, read: auxiliary factor: none (no GTSF1).

UCCUGGAUCAGCUUGCAUAGUAUUUUAGUUA: the figures for the “pre-steady-state target cleavage rate” value in assay [1] (setting [3]), in assay [1] (setting [4]) and in assay [2] were 0.23 ± 0.025, 0.0107 ± 0.0028 and 0.0214 ± 0.0071, respectively.
The like results for UCCUGGUACUGCAUGCAUAGUAUUUAGUUA were, in that order, 0.222 ± 0.02, 0.00932 ± 0.0034 and 0.0111 ± 0.0032.
For UCCUGGAUCAGCAUGCAUAGUAUUUAGAAA the same measures were 0.126 ± 0.018, 0.0038 ± 0.0026 and 0.00356 ± 0.0021.
On to UCCUCGUACAGCUUGCAUAGUAUUAAGUUA, for which the “pre-steady-state target cleavage rate” value in assay [1] (setting [3]) amounted to 0.214 ± 0.022; in assay [1] (setting [4]), 0.00547 ± 0.0019; in assay [2], 0.00547 ± 0.0018.
Take UCCUGGUACAGCUUGCAUAGUAUAUUAGUUA: the “pre-steady-state target cleavage rate” value in assay [1] (setting [3]) is 0.26 ± 0.039; in assay [1] (setting [4]) it was 0.0117 ± 0.0038; in assay [2], 0.00489 ± 0.0026.
The like results for UCCUGGUACAGCUUGCAUAGUAGUUUAGUUA were, in that order, 0.217 ± 0.028, 0.00833 ± 0.003 and 0.0074 ± 0.0029.
Consider UCCUCCUACGCUUGCAUAGUAUUUAGUUA, for which the “pre-steady-state target cleavage rate” value is 0.301 ± 0.013 in assay [1] (setting [3]), 0.0071 ± 0.0018 in assay [1] (setting [4]) and 0.0821 ± 0.021 in assay [2].
The like results for UCCUGGAUGUGCUAGCAUAGUAUUUAGUUA were, in that order, 0.125 ± 0.013, 0.00747 ± 0.0023 and 0.00573 ± 0.0027.
For UCCUGGUACAGCUUGCAUAGUAUUUAGAUA the same measures were 0.149 ± 0.033, 0.00493 ± 0.0028 and 0.00705 ± 0.0034.
The like results for UCCUGGAUGAGCUUGCAUAGUAUAUAGUUA were, in that order, 0.24 ± 0.031, 0.00759 ± 0.0023 and 0.00625 ± 0.0026.
As for UCCUGGAACAGCUAGCAUAGUAUUUAGUUA, the “pre-steady-state target cleavage rate” value in assay [1] (setting [3]) was determined as 0.242 ± 0.019; in assay [1] (setting [4]), 0.00629 ± 0.0023; in assay [2] it was 0.015 ± 0.0041.
Take UCCUGGUCACAGCUUGCAUAGUAUUUAGUUA: the results for the “pre-steady-state target cleavage rate” value in assay [1] (setting [3]), in assay [1] (setting [4]) and in assay [2] were 0.239 ± 0.018, 0.0126 ± 0.0051 and 0.00857 ± 0.0072, respectively.
For UCCUGGAUCAGCAUGCAUAGUAAUUAGUUA the same measures were 0.181 ± 0.025, 0.00637 ± 0.0027 and 0.00437 ± 0.0016.
The like results for UCCUGGAACAGCUUGCAUAGUAUUUGGUUA were, in that order, 0.221 ± 0.026, 0.00881 ± 0.0026 and 0.00496 ± 0.002.
For UCCUGGAUUAGCUUGCAUAGUAUUUAGUUA the same measures were 0.232 ± 0.016, 0.00961 ± 0.0024 and 0.0447 ± 0.011.
Consider UCCUGCUUCAGCUUGGAUAGUAUUUAGUUA, for which the “pre-steady-state target cleavage rate” value came out at 0.268 ± 0.015 in assay [1] (setting [3]), 0.0068 ± 0.002 in assay [1] (setting [4]) and 0.0331 ± 0.007 in assay [2].
For “UCCUGGAUGUCCUUGCAUAGUAUUUAGUUG [g2:g19:cont:t1G]” the same measures were 0.0765 ± 0.0096, 0.00821 ± 0.002 and 0.00478 ± 0.0018.
For UCCUGGAUCAGCUUGCAUAGUAUUUAGUGA the same measures were 0.237 ± 0.021, 0.006 ± 0.0028 and 0.0182 ± 0.0068.
For UCCUGGAUGUGCAUUGCAUAGUAUUUAGUUA the same measures were 0.182 ± 0.023, 0.0119 ± 0.0039 and 0.0129 ± 0.0042.
For UCCUGGAUGAGCUUGCAUACUAUUUAGUUA, the “pre-steady-state target cleavage rate” value is 0.0499 ± 0.0093 in assay [1] (setting [3]), 0.00321 ± 0.0018 in assay [1] (setting [4]) and 0.00682 ± 0.0019 in assay [2].
For UCCUCGAUCAGCUUGCAUAGUAUUUAGUUA, the “pre-steady-state target cleavage rate” value in assay [1] (setting [3]) was found to be 0.316 ± 0.017; in assay [1] (setting [4]) it was 0.0102 ± 0.0027; in assay [2], 0.121 ± 0.023.
For UCCUGGAUCUGCAUGCAUAGUAUUUAGUUA the same measures were 0.209 ± 0.015, 0.00837 ± 0.0023 and 0.0798 ± 0.021.
The like results for UCCUCCUUCAGCUUGCAUACUAUUUAGUUA were, in that order, 0.0786 ± 0.013, 0.00296 ± 0.0027 and 0.00784 ± 0.0025.
For UCCUGGAAGAGCUUGCAUAGUAUUAAGUUA the same measures were 0.21 ± 0.023, 0.00346 ± 0.0028 and 0.00519 ± 0.0018.
With UCCUGGAUGACCAUGCAUAGUAUUUAGUUA, the “pre-steady-state target cleavage rate” value is 0.0729 ± 0.022 in assay [1] (setting [3]), 0.00375 ± 0.0034 in assay [1] (setting [4]) and 0.00488 ± 0.0028 in assay [2].
Turning to UCCUGGUACAGCUUGCAUAGUGUUUAGUUA, the “pre-steady-state target cleavage rate” value in assay [1] (setting [3]) is 0.162 ± 0.026; in assay [1] (setting [4]) it was 0.00946 ± 0.0035; in assay [2], 0.00794 ± 0.0028.
As to UCCUCCUACUGCAUGCAUAGUAUUUAGUUA, the “pre-steady-state target cleavage rate” value is 0.252 ± 0.013 in assay [1] (setting [3]), 0.011 ± 0.0022 in assay [1] (setting [4]) and 0.0706 ± 0.019 in assay [2].
As for UCCUGGAAGAGCUUGCAUAGUUUUUAGUUA, the figures for the “pre-steady-state target cleavage rate” value in assay [1] (setting [3]), in assay [1] (setting [4]) and in assay [2] were 0.0486 ± 0.011, 0.004 ± 0.0023 and 0.00316 ± 0.003, respectively.
The like results for UCCUGCAACAGCUUGCAUAGUAUUAAGUUA were, in that order, 0.344 ± 0.039, 0.00432 ± 0.0031 and 0.00881 ± 0.0022.
For UCCUGGUACAGGAUGCAUAGUAUUUAGUAA the same measures were 0.172 ± 0.021, 0.00595 ± 0.002 and 0.00412 ± 0.002.
For UCCUGCUACAGCUCUGCAUAGUAUUUAGUUA the same measures were 0.25 ± 0.016, 0.00983 ± 0.0027 and 0.0151 ± 0.0038.
Regarding UCCUGGUACUGCUUGCAUAGUAAUUAGUUA, the “pre-steady-state target cleavage rate” value in assay [1] (setting [3]) was found to be 0.169 ± 0.031; in assay [1] (setting [4]) it was 0.00575 ± 0.0025; in assay [2] it was 0.114 ± 0.043.
Regarding UCCUGCUAGUCCUUGCAUAGUAUUUAGUUA, the “pre-steady-state target cleavage rate” value in assay [1] (setting [3]) amounted to 0.0977 ± 0.016; in assay [1] (setting [4]), 0.00689 ± 0.0019; in assay [2], 0.00428 ± 0.0023.
For UCCUGGUAGAGGUUGCAUAGUAUUUAGUUA the same measures were 0.185 ± 0.024, 0.0103 ± 0.0031 and 0.00483 ± 0.0034.
For UCCUGGAUCAGCCUUGCAUAGUAUUUAGUUA the same measures were 0.249 ± 0.023, 0.00595 ± 0.0023 and 0.0303 ± 0.0094.
The like results for UCCUCCUACAGCUUGUAUAGUAUUUAGUUA were, in that order, 0.305 ± 0.018, 0.00822 ± 0.0025 and 0.143 ± 0.033.
In the case of UCCUGGAUCAGCUUGCAUAGUAGUUUAGUUA, the “pre-steady-state target cleavage rate” value stood at 0.216 ± 0.02 in assay [1] (setting [3]), 0.00969 ± 0.0027 in assay [1] (setting [4]) and 0.0107 ± 0.0033 in assay [2].
For UCCUGCUACAGCUUGGCAUAGUAUUUAGUUA the same measures were 0.307 ± 0.051, 0.00405 ± 0.0027 and 0.00928 ± 0.0031.
For UCCUCCUACAGCUUGCAUAGUAUAUAGUUA the same measures were 0.242 ± 0.026, 0.00534 ± 0.0019 and 0.00814 ± 0.0038.
As for UCCUCCUACAGGAAGCAUAGUAUUUAGUAA, the “pre-steady-state target cleavage rate” value in assay [1] (setting [3]) was found to be 0.247 ± 0.018; in assay [1] (setting [4]), 0.00328 ± 0.0023; in assay [2], 0.00397 ± 0.0031.
For UCCUGGAUGACUUGCAUAGUAUUUAGUUA the same measures were 0.171 ± 0.014, 0.004 ± 0.0027 and 0.0058 ± 0.0023.
For UCCUCCUACAGCUAGCAAAGUAUUUAGUUA the same measures were 0.138 ± 0.014, 0.00428 ± 0.0022 and 0.0276 ± 0.0094.
For UCCUGGUACAGCAUGCAAAGUAUUUAGUUA the same measures were 0.119 ± 0.014, 0.0117 ± 0.0036 and 0.00646 ± 0.0023.
Regarding “UCCUGGAUGAGCUUGCAUAGUAUUUAGUUG [g2:g21:cont:t1G]”, the “pre-steady-state target cleavage rate” value was determined as 0.186 ± 0.019 in assay [1] (setting [3]), 0.00606 ± 0.0029 in assay [1] (setting [4]) and 0.0161 ± 0.0043 in assay [2].
The like results for UCCUGCUACACCUUGCAUUGUAUUUAGUUA were, in that order, 0.151 ± 0.014, 0.0123 ± 0.004 and 0.00323 ± 0.0025.
The like results for UCCUGCUACAGCUUGCAUAGUAUAUAGUUA were, in that order, 0.227 ± 0.029, 0.00382 ± 0.0029 and 0.00448 ± 0.0019.
